Common to all, as to assay: DAPPL (digital affinity profiling via proximity ligation, sequencing); 10 mM Tris-HCl pH 7.5, 50 mM NaCl, 1 mM DTT, 4% glycerol, room temperature, 30 min; GST-TFs on glutathione beads, 16-mer random dsDNA library, 0.1% formaldehyde crosslink after washing; high values mean tight binding
Common to all, as to details: protein: recombinant; tags: N-terminal GST; dsDNA, one strand shown

In one assay the target is T1, ELK3 (Homo sapiens, UniProt P41970 1-407).
T1 sequence: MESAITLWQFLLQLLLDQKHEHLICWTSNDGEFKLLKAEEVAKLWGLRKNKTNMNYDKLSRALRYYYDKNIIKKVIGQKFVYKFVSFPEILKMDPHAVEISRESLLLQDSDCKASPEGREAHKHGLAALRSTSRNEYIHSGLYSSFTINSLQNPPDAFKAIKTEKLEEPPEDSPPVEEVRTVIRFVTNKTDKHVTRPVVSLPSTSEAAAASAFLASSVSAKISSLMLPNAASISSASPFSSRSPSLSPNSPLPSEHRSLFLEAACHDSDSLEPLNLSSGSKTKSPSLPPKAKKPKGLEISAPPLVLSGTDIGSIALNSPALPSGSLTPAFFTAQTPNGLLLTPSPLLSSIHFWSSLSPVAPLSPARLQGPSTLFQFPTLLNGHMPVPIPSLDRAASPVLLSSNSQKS
The method, boiled down:
(§1)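 Human transcription factors fused to GST were expressed in yeast, captured on glutathione beads, given DNA barcodes and pooled with a GST-only negative control. Pools were incubated with 200 nmole of a 16-mer random double-stranded DNA library in Tris/NaCl/DTT/glycerol buffer at room temperature for 30 min. They were then washed, crosslinked with 0.1% formaldehyde, proximity-ligated (BsaI/T4 ligase, 1 h, 37 °C), PCR-amplified and sequenced on an Illumina NextSeq500. Binding signal is each 6-mer's read frequency for a factor divided by its frequency for the GST control.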

The next assay addresses T2, ELK4 (Homo sapiens, UniProt P28324-2 1-405).
T2 sequence: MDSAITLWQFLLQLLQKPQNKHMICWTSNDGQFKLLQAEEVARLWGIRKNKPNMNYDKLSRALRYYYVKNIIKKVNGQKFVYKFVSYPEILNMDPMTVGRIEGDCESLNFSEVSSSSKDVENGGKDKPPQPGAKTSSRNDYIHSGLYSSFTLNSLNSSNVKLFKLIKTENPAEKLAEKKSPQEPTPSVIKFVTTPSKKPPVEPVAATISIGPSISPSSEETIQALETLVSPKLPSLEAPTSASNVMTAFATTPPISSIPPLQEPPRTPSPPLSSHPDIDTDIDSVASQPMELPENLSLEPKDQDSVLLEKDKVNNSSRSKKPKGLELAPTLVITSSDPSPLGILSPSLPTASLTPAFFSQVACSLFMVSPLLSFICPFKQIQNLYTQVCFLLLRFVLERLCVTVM
Summed up: as §1

Another assay deals with T3, ELF3 (Homo sapiens, UniProt P78545 1-371).
T3 sequence: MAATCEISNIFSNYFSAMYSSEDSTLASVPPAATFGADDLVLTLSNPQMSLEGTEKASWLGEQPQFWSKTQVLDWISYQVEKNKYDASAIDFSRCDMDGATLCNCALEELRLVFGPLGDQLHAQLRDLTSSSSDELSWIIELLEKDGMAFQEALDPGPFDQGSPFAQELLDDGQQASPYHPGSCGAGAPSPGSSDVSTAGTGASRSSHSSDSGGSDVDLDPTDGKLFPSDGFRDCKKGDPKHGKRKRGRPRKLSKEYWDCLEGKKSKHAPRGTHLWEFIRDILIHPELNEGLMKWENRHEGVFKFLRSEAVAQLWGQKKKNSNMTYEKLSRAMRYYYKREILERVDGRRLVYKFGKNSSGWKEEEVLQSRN
Summed up:
as §1

In the next assay the target is T4, ETV7 (Homo sapiens, UniProt Q9Y603 1-341).
T4 sequence: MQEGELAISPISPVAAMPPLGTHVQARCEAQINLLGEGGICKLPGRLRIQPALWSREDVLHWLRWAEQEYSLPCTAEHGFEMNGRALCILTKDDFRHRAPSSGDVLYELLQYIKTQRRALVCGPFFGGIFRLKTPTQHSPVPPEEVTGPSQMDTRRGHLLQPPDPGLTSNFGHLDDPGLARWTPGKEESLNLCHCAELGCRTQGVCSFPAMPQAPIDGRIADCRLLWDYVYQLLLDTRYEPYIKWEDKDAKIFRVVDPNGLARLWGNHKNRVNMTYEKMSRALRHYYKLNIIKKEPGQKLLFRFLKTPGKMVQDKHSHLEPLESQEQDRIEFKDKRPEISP
Summed up:
as §1

For the next assay, the target named is T5, ETV2 (Homo sapiens, UniProt O00321 1-342).
T5 sequence: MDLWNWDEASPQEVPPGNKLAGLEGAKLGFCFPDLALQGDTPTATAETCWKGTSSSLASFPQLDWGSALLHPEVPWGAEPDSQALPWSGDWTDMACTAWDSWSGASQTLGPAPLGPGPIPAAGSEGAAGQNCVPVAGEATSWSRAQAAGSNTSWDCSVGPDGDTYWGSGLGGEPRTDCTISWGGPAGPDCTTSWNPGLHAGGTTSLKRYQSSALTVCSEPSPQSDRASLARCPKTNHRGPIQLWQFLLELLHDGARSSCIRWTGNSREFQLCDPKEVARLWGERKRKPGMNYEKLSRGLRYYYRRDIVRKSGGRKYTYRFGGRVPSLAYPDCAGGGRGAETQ
The method, boiled down: as §1

A further assay addresses CRX (Homo sapiens, UniProt O43186 1-299). The method, boiled down:
as §1

Chain of CRX (O43186 whole entry): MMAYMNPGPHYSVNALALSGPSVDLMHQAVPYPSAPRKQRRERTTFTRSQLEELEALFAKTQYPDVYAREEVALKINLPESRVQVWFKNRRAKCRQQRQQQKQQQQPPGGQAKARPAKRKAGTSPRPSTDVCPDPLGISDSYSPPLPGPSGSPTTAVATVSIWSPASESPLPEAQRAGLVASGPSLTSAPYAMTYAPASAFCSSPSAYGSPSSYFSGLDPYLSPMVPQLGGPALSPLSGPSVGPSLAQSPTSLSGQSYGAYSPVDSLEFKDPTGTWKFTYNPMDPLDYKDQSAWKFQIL

ACCACC: the binding signal is 1.21 fold enrichment (6-mer frequency, TF over GST control) in the assay with ELK3; 1.16 fold enrichment (6-mer frequency, TF over GST control) with ELK4; 1.21 fold enrichment (6-mer frequency, TF over GST control) with ELF3.

Take ATGGTG: the binding signal with ELK3 is 1.02 fold enrichment (6-mer frequency, TF over GST control); with ELK4, 1.17 fold enrichment (6-mer frequency, TF over GST control); in the assay with ELF3, 1.07 fold enrichment (6-mer frequency, TF over GST control).

On to AAGGCA, for which the binding signal in the assay with ELK4 is 1.03 fold enrichment (6-mer frequency, TF over GST control); with ETV7, 1.05 fold enrichment (6-mer frequency, TF over GST control).

As to GGTTTT, the binding signal was 1.04 fold enrichment (6-mer frequency, TF over GST control) in the assay with ELK3; 1.03 fold enrichment (6-mer frequency, TF over GST control) with ELK4; 1.2 fold enrichment (6-mer frequency, TF over GST control) in the assay with ETV2; 1.14 fold enrichment (6-mer frequency, TF over GST control) with ELF3; 1.19 fold enrichment (6-mer frequency, TF over GST control) with CRX; 1.1 fold enrichment (6-mer frequency, TF over GST control) with ETV7.

On to GCGCGC, for which the binding signal in the assay with ELK3 is 1.01 fold enrichment (6-mer frequency, TF over GST control); with ELK4, 1.1 fold enrichment (6-mer frequency, TF over GST control); with ELF3, 1.05 fold enrichment (6-mer frequency, TF over GST control); in the assay with ETV7, 1.05 fold enrichment (6-mer frequency, TF over GST control).

As to ACATGG, the binding signal with ELK3 is 1.09 fold enrichment (6-mer frequency, TF over GST control); with ELK4, 1.22 fold enrichment (6-mer frequency, TF over GST control); with ELF3 it was 1.17 fold enrichment (6-mer frequency, TF over GST control); with ETV7 it was 1.08 fold enrichment (6-mer frequency, TF over GST control).

TGGTGC: the binding signal was 1.14 fold enrichment (6-mer frequency, TF over GST control) with ELK4 and 1.07 fold enrichment (6-mer frequency, TF over GST control) with ETV7.

As for GTCTTG, the binding signal in the assay with ELK3 is 1.17 fold enrichment (6-mer frequency, TF over GST control); with ELK4 it was 1.02 fold enrichment (6-mer frequency, TF over GST control); with ETV7, 1.19 fold enrichment (6-mer frequency, TF over GST control).

In the case of GTCCCA, the binding signal with ELK3 was 1.18 fold enrichment (6-mer frequency, TF over GST control); with ELK4, 1.13 fold enrichment (6-mer frequency, TF over GST control); in the assay with ELF3, 1.08 fold enrichment (6-mer frequency, TF over GST control); with ETV7, 1.13 fold enrichment (6-mer frequency, TF over GST control).

As to CATACG, the binding signal with ELK3 was 1.12 fold enrichment (6-mer frequency, TF over GST control); with ELK4, 1.07 fold enrichment (6-mer frequency, TF over GST control); in the assay with ELF3, 1.07 fold enrichment (6-mer frequency, TF over GST control).

Regarding CCACCT, the binding signal with ELK3 is 1.06 fold enrichment (6-mer frequency, TF over GST control); with ELK4, 1.21 fold enrichment (6-mer frequency, TF over GST control); in the assay with ELF3, 1.3 fold enrichment (6-mer frequency, TF over GST control).

For ACGTTG, the binding signal was 1.01 fold enrichment (6-mer frequency, TF over GST control) with ELK3; 1.12 fold enrichment (6-mer frequency, TF over GST control) with ELK4; 1.1 fold enrichment (6-mer frequency, TF over GST control) with ETV7.

For ACCACA, the binding signal is 1.14 fold enrichment (6-mer frequency, TF over GST control) with ELK3; 1.13 fold enrichment (6-mer frequency, TF over GST control) with ELK4; 1.02 fold enrichment (6-mer frequency, TF over GST control) with ELF3.

CGCCCG: the binding signal is 1.15 fold enrichment (6-mer frequency, TF over GST control) with ELK3; 1.09 fold enrichment (6-mer frequency, TF over GST control) with ELK4; 1.14 fold enrichment (6-mer frequency, TF over GST control) in the assay with ELF3; 1.08 fold enrichment (6-mer frequency, TF over GST control) with ETV7.

In the case of TGCCAA, the binding signal was 1.05 fold enrichment (6-mer frequency, TF over GST control) in the assay with ELK3; 1.06 fold enrichment (6-mer frequency, TF over GST control) with ELK4; 1.17 fold enrichment (6-mer frequency, TF over GST control) with ELF3; 1.01 fold enrichment (6-mer frequency, TF over GST control) with ETV7.
